Reference: paper PMC4336329 (PLoS ONE, 2015)
About 14,000 (4.5%) of roughly 310,000 compounds showed an effect of 50% or more. Effects have a minus sign here. This is one part of a sample in which strong results are shown more often than they occur.

These compounds were tested against human ether-à-go-go-related gene (hERG) potassium channel (human, UniProt Q12809) (assay: primary screen, population patch clamp on CHO cells stably expressing hERG; higher = less effect of the substance).
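Further: peak tail current of the secondary pulse compared with the same well before compound.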

Sequence of human ether-à-go-go-related gene (hERG) potassium channel (Q12809 whole entry, looked up): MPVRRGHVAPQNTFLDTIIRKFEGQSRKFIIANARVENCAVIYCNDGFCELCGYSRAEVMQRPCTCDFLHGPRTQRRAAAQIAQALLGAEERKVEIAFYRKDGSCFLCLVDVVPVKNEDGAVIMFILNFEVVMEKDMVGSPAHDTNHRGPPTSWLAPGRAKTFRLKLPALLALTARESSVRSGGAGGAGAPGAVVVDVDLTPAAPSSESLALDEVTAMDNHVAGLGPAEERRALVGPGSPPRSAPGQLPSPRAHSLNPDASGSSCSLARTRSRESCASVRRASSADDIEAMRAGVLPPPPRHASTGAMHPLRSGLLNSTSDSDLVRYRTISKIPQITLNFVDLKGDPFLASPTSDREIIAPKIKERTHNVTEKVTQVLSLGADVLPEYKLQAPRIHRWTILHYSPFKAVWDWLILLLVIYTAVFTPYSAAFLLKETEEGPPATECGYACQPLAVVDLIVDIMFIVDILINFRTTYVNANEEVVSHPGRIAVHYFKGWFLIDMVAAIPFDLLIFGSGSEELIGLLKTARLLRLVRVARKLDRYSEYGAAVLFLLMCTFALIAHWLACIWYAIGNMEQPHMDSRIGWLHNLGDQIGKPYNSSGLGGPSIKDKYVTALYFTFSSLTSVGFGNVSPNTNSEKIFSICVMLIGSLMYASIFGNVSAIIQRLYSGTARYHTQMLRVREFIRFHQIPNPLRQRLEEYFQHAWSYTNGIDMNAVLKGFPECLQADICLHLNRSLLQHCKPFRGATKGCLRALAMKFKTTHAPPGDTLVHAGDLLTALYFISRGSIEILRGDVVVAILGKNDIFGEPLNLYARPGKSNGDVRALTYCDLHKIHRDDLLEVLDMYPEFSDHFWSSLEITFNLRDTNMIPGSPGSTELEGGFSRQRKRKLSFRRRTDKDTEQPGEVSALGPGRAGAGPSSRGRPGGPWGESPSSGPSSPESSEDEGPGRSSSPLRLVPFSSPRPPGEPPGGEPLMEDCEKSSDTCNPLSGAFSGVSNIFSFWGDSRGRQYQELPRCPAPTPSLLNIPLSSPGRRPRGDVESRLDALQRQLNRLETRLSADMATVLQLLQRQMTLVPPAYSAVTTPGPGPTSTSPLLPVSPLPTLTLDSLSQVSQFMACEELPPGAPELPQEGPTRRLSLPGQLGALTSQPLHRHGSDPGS

Point of comparison: `Nc1c(C(=O)NCCN2CCOCC2)c2nc3ccccc3nc2n1Cc1ccccc1`, “hERG current change (%, negative = inhibition) at 10uM” value 1.38%. Against it:
- Cc1ccc(NC(=O)CSc2nc(N)c3c4c(sc3n2)CSC(C)(C)C4)cc1 — higher, 14.2%
- COc1ccc(NC(=O)C2CCN(C(=O)Nc3ccccc3)CC2)cc1S(=O)(=O)N(C)C — higher, 12.5%
- Cc1ccc(S(=O)(=O)NCCNc2ccc([N+](=O)[O-])cc2)cc1 — lower, -22.8%
- O=S(=O)(NCCCc1ccccc1)c1ccccc1 — higher, 10.3%
- Cc1ccc(S(=O)(=O)NCCCNS(=O)(=O)c2ccc(C)cc2)cc1 — lower, -17.9%
- O=[N+]([O-])c1ccc(S(=O)(=O)NCCCc2ccccc2)cc1 — lower, -64.6%
- O=[N+]([O-])c1ccc(NCCCNS(=O)(=O)c2ccccc2)cc1 — lower, -64.7%
- O=[N+]([O-])c1ccc(NCCCNS(=O)(=O)c2ccccc2)c(Cl)c1 — lower, -14.3%
- O=[N+]([O-])c1ccc(NCCNS(=O)(=O)c2ccccc2)cc1 — lower, -38.9%
- O=S(=O)(NCCCc1ccccc1)c1ccc(Br)cc1 — lower, -9.3%
- Cc1ccc(S(=O)(=O)NCCCNc2ccc([N+](=O)[O-])cc2)cc1 — lower, -65.2%
- O=S(=O)(O)c1cccc(N=Nc2c(O)ccc3ccccc23)c1 — higher, 16.4%
- N#Cc1ccc(OCC(=O)NCCN2CCOCC2)cc1 — lower, -11.7%
- O=C(COC(=O)/C=C/c1ccc(Cl)cc1)NC1CCCCCC1 — lower, -1.22%
- Cc1ccc(C)c(NC(=O)Cc2nc(CCl)cs2)c1 — lower, -14.1%
- CC(C)Oc1cccc(C(=O)NC(=S)Nc2ccccc2)c1 — lower, -7.26%
- CCOC(=O)c1ccc(NC(=O)N(CC)CC)cc1 — higher, 4.46%
- CCCC(=O)N1CCN(c2ccc(NC(=S)NC(=O)c3cccc(C)c3)cc2)CC1 — lower, -18.3%
- CCCCCOC(=O)c1c(N)n(CCOC)c2nc3ccccc3nc12 — lower, -70.2%
- Nc1c(C(=O)NCc2ccco2)c2nc3ccccc3nc2n1CCN1CCOCC1 — lower, -4.63%
- CCCCn1c(N)c(C(=O)NCCN2CCOCC2)c2nc3ccccc3nc21 — lower, -64.1%
- CCCCOCCCn1c(N)c(C(=O)OCCOC)c2nc3ccccc3nc21 — lower, -32.9%
- COCCOC(=O)c1c(N)n(CCCN2CCOCC2)c2nc3ccccc3nc12 — lower, -53.3%
- COC(=O)c1c(N)n(CCCN2CCOCC2)c2nc3ccccc3nc12 — lower, -29.9%
- CCCCCCn1c(N)c(C(=O)NCCN2CCOCC2)c2nc3ccccc3nc21 — lower, -8.61%
- Nc1c(C(=O)NCCN2CCOCC2)c2nc3ccccc3nc2n1Cc1ccco1 — lower, -68.8%
- CCCCCn1c(N)c(C(=O)NCCN2CCOCC2)c2nc3ccccc3nc21 — lower, -17.1%
- CCCCn1c(N)c(C(=O)OCCOC)c2nc3ccccc3nc21 — lower, -42.4%
- COCC(C)OC(=O)c1c(N)n(CCCN2CCOCC2)c2nc3ccccc3nc12 (centres unmarked) — lower, -9.69%
- COc1ccccc1N(CC(=O)NCc1ccccc1)C(=O)CCC(=O)Nc1cc(C)ccn1 — lower, -9.35%
- CC(O)c1c(OCc2ccccc2)ncnc1OCc1ccccc1 (centres unmarked) — lower, -15.5%
- CCN(CC)S(=O)(=O)c1ccc(S(=O)(=O)N(CC(=O)Nc2ccccc2)CC2CCCO2)cc1 (centres unmarked) — lower, -18.6%
- COc1cccc(N2CCN(C(=O)C3CCC(=O)N(C4CCCCCC4)C3)CC2)c1 (centres unmarked) — lower, -32.8%
- COc1ccc(NC2c3ccccc3C(=O)N2c2ccccn2)cc1Cl (centres unmarked) — lower, -5.24%
- Cc1ccc(-c2cc(C(=O)N/N=C/c3ccc(F)cc3)n[nH]2)o1 — higher, 4.98%
- COc1ccc(CCNC(=O)c2cn3ccc(C)cc3n2)cc1OC — higher, 1.66%
- Cc1ccc(S(=O)(=O)N(C)C)cc1NC(=S)N1CCc2ccccc21 — higher, 11.5%
- COc1ccc(NC(=O)c2cc3ccccc3[nH]2)cc1 — higher, 15.4%
- Cc1ccccc1-n1c(C)c(C#N)c(=O)c(-[n+]2ccccc2)c1[S-] — higher, 23.4%
- Cc1cc(S(=O)(=O)N2CCCC2)ccc1OCC(=O)NCc1ccccn1 — higher, 4.98%
- O=C(NC(=C(Cl)Cl)S(=O)(=O)c1ccc(Cl)cc1)c1ccccc1 — higher, 3.23%
- Nc1c(C(=O)NCCc2ccccc2)c2nc3ccccc3nc2n1CCN1CCOCC1 — lower, -3.49%
- Nc1c(C(=O)NCCN2CCOCC2)c2nc3ccccc3nc2n1CCc1ccccc1F — lower, -27.2%
- CC(C)Cn1c(N)c(C(=O)NCCN2CCOCC2)c2nc3ccccc3nc21 — lower, -72.7%
- CCn1c(O)c(C=NCc2cccs2)c(=O)[nH]c1=O — lower, -6.15%
- CS(=O)(=O)c1ccc(C(=O)NC2CCCCC2)cc1 — higher, 12.1%
- Cc1nc2ccccc2c2c1CC(C(C)(Cl)Br)O2 (centres unmarked) — lower, -61.6%
- COc1ccc2nc(C)c3c(c2c1)OC(C(C)(Cl)Br)C3 (centres unmarked) — lower, -34%
- Cc1ccc2nc(C)c3c(c2c1)OC(C(C)(Cl)Br)C3 (centres unmarked) — lower, -16.5%
- CC(C)n1cnc2c(N(C)c3ccccc3)nc(N(CCN(C)C)Cc3ccccc3)nc21 — lower, -73.1%
- COc1cc(N(Cc2ccccc2)Cc2ccccc2)c2ncn(C(C)C)c2c1 — higher, 6.37%
- CC(C)n1cnc2c(NCc3ccccc3)nc(NCc3ccccc3)nc21 — lower, 0.281%
- Cn1c(C(=O)NCCCN2CCN(c3ccccc3F)CC2)cc2c(=O)n(C)c3ccccc3c21 — lower, -11.7%
- O=C(Cn1ncc2c(=O)oc3ccccc3c21)NCCN1CCN(c2ccccc2F)CC1 — lower, -28.4%
- Cc1cc(C)c2c(=O)n(CC(=O)NCCCN3CCOCC3)sc2n1 — higher, 11.4%
- CN1CCN(CCCNC(=O)Cn2ncc3c4ccccc4n(C)c3c2=O)CC1 — higher, 12%
- COCCNC(=O)Cn1cc(S(=O)(=O)N2CCN(c3ccccc3F)CC2)c2ccccc2c1=O — lower, -2.76%
- CC1CCCC(C)N1CCCNC(=O)Cn1ncc2c3ccccc3n(C)c2c1=O (centres unmarked) — lower, -36.9%
- CCCN1CCN(CCCNC(=O)Cn2ncc3c4ccccc4n(C)c3c2=O)CC1 — lower, -56.6%
- O=C(Cn1cc(S(=O)(=O)N2CCN(c3ccccc3F)CC2)c2ccccc2c1=O)NCCCN1CCCCCC1 — lower, -61.1%
- CCCNC(=O)Cn1sc2nc(C)cc(C)c2c1=O — lower, -6.1%
- Cc1cc(C)c2c(=O)n(CC(=O)NCCCN3CCN(c4ccccc4F)CC3)sc2n1 — lower, -55.3%
- CCC(C)NC(=O)Cn1cc(S(=O)(=O)N2CCN(c3ccccc3F)CC2)c2ccccc2c1=O (centres unmarked) — lower, -4.4%
- Cn1c2ccccc2c2cnn(CC(=O)NCCCN3CCN(c4ccccc4F)CC3)c(=O)c21 — lower, -76.3%
- CC(=O)OC1COC(N2CCc3cc([N+](=O)[O-])ccc32)C(OC(C)=O)C1OC(C)=O (centres unmarked) — higher, 2.87%
- CC(=O)c1nc(N2C(=O)CC(Cc3cccc(C)c3)C2=O)sc1C (centres unmarked) — lower, -16.3%
- CCOC(=O)C1CCCN(C(=O)CCCn2nnnc2CN2CCC(C)CC2)C1 (centres unmarked) — lower, -8.13%
- O=C1Nc2ccc(Br)cc2C1(O)c1ccc(F)cc1 (centres unmarked) — higher, 7%
- Nc1cc(=O)[nH]c(SCC(=O)NCC2CCCO2)n1 (centres unmarked) — higher, 1.45%
- NC(=O)COC(=O)CC(c1ccccc1)c1ccccc1 — higher, 4.16%
- CCCCCCC1/C(=N\NC(=O)c2ccccc2)CCC1C(=O)OC (centres unmarked) — lower, -43.8%
- CC(C)[C@H](NC(=O)N1CCn2c1nc1ccccc12)C(=O)N[C@@H](C(=O)O)c1ccccc1 — higher, 17.7%
- CC(C)c1ccc(N(C)C(=O)Cc2c(C(=O)O)n(C)c3ccccc23)cc1 — lower, 0.167%
- Fc1cnc(N/N=C/c2ccc(-c3ccc(Br)cc3)o2)nc1N1CCOCC1 — lower, -15.8%
- O=C(O)CCC(=O)N1CCN(c2nc(-c3ccccc3)c3cc(Br)ccc3n2)CC1 — higher, 3.79%
- COc1cccc(/C=C/C(=O)OCC(=O)c2c[nH]c3ccccc23)c1 — higher, 13%
- COc1ccccc1N1CCN(CCCNC(=O)Cn2ncc3c([nH]c4ccccc43)c2=O)CC1 — lower, -68.6%
- Cc1ccccc1CS(=O)(=O)CCC(=O)NCCCN1CCOCC1 — lower, -10.6%
- Cc1ccccc1CS(=O)(=O)CCC(=O)NCCCN1CCN(c2ccccc2F)CC1 — lower, -59.3%
- O=C(CCS(=O)(=O)Cc1ccccc1F)NCCCN1CCCCC1 — higher, 8.31%
- O=C(Cn1ncc2c([nH]c3ccccc32)c1=O)NCCCN1CCN(c2ccccc2)CC1 — lower, -21.5%
- CC1CCN(CCCNC(=O)Cn2ncc3c([nH]c4ccccc43)c2=O)CC1 — higher, 9.35%
- Nc1nc2ccccc2n1/N=C/c1cccnc1 — higher, 2.44%
- CC(C)(OC(=O)NC(=O)C(F)(F)F)C(C)(C)OC(=O)NC(=O)C(F)(F)F — higher, 31.4%
- COc1ccc(Cn2c(O)c(C=Nc3ccc(C)cc3)c3ccccc3c2=O)cc1 — higher, 2.35%
